Consider seven molecules from PubChem BioAssay (Tox21).

Assay [1] in a line: qHTS assay to identify small molecule antagonists of the estrogen related receptor (ERR) signaling pathway from Tox21 library - cell viability counter screen (AID 1224834). Further: nearly all actives have a fitted effect of over 30% in size. Summed up: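 CellTiter-Fluor fluorescence measured; ERR cells; 17.5 h compound incubation at 37 C; 30 min reagent step.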
For assay [2], the target named is Luciferin 4-monooxygenase (Photinus pyralis) (UniProt P08659). Briefly: qHTS assay to identify small molecule inhibitors of firefly luciferase (AID 1224835). Further: nearly all actives have a fitted effect of over 25% in size. Further: potency means the concentration at half of the fitted maximal effect. Summed up:
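Biochemical qHTS: compounds run as interplate titrations against purified firefly enzyme, with D-luciferin and ATP each at its KM concentration. Light output recorded by CCD imaging.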
On the technique in general: qHTS replaces the single test concentration by a dilution series.

The nature of assay [3]: qHTS assay to identify small molecule agonists of the constitutive androstane receptor (CAR) signaling pathway - cell viability counter screen (AID 1224836). Further: nearly all actives have a fitted effect of over 45% in size. Summed up:
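HepG2-CYP2B6-hCAR, 2500 cells/well, 4 h pre-incubation; cpd 15 conc + PK11195 0.75 uM final; 23 h, 37 C/5% CO2; CellTiter-Fluor, fluorescence.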

Assay [4] is described as follows: qHTS assay to identify small molecule antagonists of the constitutive androstane receptor (CAR) signaling pathway - cell viability counter screen (AID 1224837). Further: nearly all actives have a fitted effect of over 45% in size. In short, it runs like this: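 Using CellTiter-Fluor, viability is scored in HepG2 cells stably carrying hCAR and a 2.2kb CYP2B6 reporter after 23 hr compound exposure across 15 concentrations, with CITCO present at 50 nM.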

Assay [5] can be described thus: qHTS assay to identify small molecule antagonists of the estrogen related receptor signaling pathway with the pleiotropic PPARgamma coactivator (PGC) from Tox21 10K library - cell viability counter screen (AID 1224840; active means well fitted cell-killing curve with a large enough effect in the repeat runs, not every such curve was filed as active; further: nearly all actives have a fitted effect of over 40% in size). Summed up:
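Here the PGC/ERR cells serve as a cytotoxicity control: they are exposed to compounds for 17.5 hours at 37 C, and live-cell signal is quantified using CellTiter-Fluor fluorescence.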

Assay [6] can be described thus: qHTS assay to identify small molecule antagonists of the estrogen related receptor signaling pathway with the pleiotropic PPARgamma coactivator (PGC) from Tox21 10K library (AID 1224841; call rule not given here; further: actives are mostly falling curves and most rising ones were filed inactive; nearly all actives have a fitted effect of over 50% in size). Summed up: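 Each well held 2,000 PGC/ERR cells, pre-incubated six hours (37 C, 5% CO2). Test substances in DMSO were added by pin tool and left for 18 h at 37 C before luciferase detection by One-Glo.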

The nature of assay [7]: qHTS assay to identify small molecule agonists of the estrogen related receptor signaling pathway with the pleiotropic PPARgamma coactivator (PGC) from Tox21 10K library (AID 1224842). Further: nearly all actives have a fitted effect of over 15% in size. Summed up: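 PGC/ERR reporter cell line, 2,000 cells per well, incubated 6 h at 37 C before 23 nL compound in DMSO was added. After 18 h at 37 C, One-Glo luminescence read following 30 min at room temperature.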

Assay [8] addresses Thyrotropin receptor (Homo sapiens) (UniProt P16473). Briefly: qHTS assay to identify small molecule agonists of the thyroid stimulating hormone receptor (TSHR) signaling pathway (AID 1224843; calls by dose curve; further: nearly all actives have a fitted effect of over 45% in size). Summed up:
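TSHR-HEK293 cells in agonist mode, 30 min room-temperature step, then cAMP measured by competitive HTRF (cAMP-d2 with anti-cAMP cryptate) after 1 h at room temperature. Tested at 15 concentrations in triplicate.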

The nature of assay [9]: qHTS assay to identify small molecule agonists of the hypoxia (HIF-1) signaling pathway - cell viability counter screen (AID 1224844; calls by dose curve; further: nearly all actives have a fitted effect of over 50% in size). In short, it runs like this: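 Multiplexed with the HRE beta-lactamase assay, this viability read used CellTiter-Glo luminescence (30 min, RT) on HRE-bla ME-180 cells treated 17 hrs with compounds in 0.5% dialyzed FBS medium.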
Assay [10] can be described thus: qHTS assay to identify small molecule agonists of H2AX (AID 1224845; active means well fitted activation curve with a large enough effect in the signal ratio in the repeat runs, not every such curve was filed as active; the % refers to the signal ratio). In short, it runs like this: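 Wild-type CHO-K1 cells, plated overnight, exposed 3hr at 37C to 15 concentrations (0.76% DMSO final). Lysed, then HTRF anti-pH2AX (S139) cryptate and anti-H2AX-d2 antibodies, 24 hr room temperature; 665/620 nm emission read.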
Assay [11] in a line: qHTS assay to identify small molecule agonists of the hypoxia (HIF-1) signaling pathway (AID 1224846; active means well fitted activation curve with a large enough effect in the signal ratio in the repeat runs, not every such curve was filed as active; the % refers to the signal ratio). Summed up:
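Hypoxia-pathway activation was scored as increased beta-lactamase from an HRE-controlled reporter in ME-180 cells; plated at 2,000 cells per well with 0.5% dialyzed FBS, they were exposed 17 hrs to compounds and then given CCF4-AM.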

Assay [12] is described as follows: qHTS assay to identify small molecule agonists of H2AX - cell viability counter screen (AID 1224847; calls by dose curve; further: top concentration of the series differs between compounds; nearly all actives have a fitted effect of over 30% in size). Summed up:
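Cells plated first: CHO-K1, 1000 per well in 10% FBS medium, incubated overnight at 37C. Then 15-point compound titration added (final DMSO 0.76%) for 3 hr. Finally CellTiter-Glo added and luminescence read.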

A short description of assay [13]: qHTS assay to identify small molecule antagonists of the estrogen related receptor (ERR) signaling pathway from Tox21 library (AID 1224848). Further: nearly all actives have a fitted effect of over 50% in size. Summed up:
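ERR reporter cell line (from NTP) seeded 2,000 cells/well, rested 6 h at 37 C/5% CO2, then pin-dosed with compounds in DMSO. After 18 h at 37 C, ONE-Glo added; luminescence read after 30 min at room temperature.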

A short description of assay [14]: qHTS assay to identify small molecule agonists of the estrogen related receptor (ERR) signaling pathway from Tox21 library (AID 1224849; calls by dose curve; further: nearly all actives have a fitted effect of over 15% in size). The settings on record: ERR reporter cell line, ONE-Glo luciferase, 18 h. In short, it runs like this:
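Six hours post-seeding at 37 C/5% CO2, ERR cells receive DMSO-solubilised compounds; after 18 h at 37 C, ONE-Glo reagent is applied and luminescence recorded.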

Assay [15] in a line: qHTS RealTime-Glo MT Cell Viability Assay in HepG2 cells - 24 hour (AID 1224867). Further: nearly all actives have a fitted effect of over 50% in size. In short, it runs like this:
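Real-time, nonlytic viability: 600 HepG2 cells/well mixed with NanoLuc enzyme plus prosubstrate; 5 h settle, compound (DMSO) added by pintool; luminescence monitored over 40 h at 37 C.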

Assay [16] is described as follows: qHTS RealTime-Glo MT Cell Viability Assay in HEK293 cells - 32 hour (AID 1224868). Summed up: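 Cells + reagent dispensed (600 cells/well, HEK293) → 5 h at 37 C/5% CO2 → 23 nL compound in DMSO pinned → 40 h at 37 C → luminescence read at 0, 8, 16, 24, 32, 40 h.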
Assay [17] is described as follows: A CellTox Green Cytotoxicity Assay to monitor cytotoxicity in HEK293 cells - 0 hour (AID 1224869). Further: nearly all actives have a fitted effect of over 50% in size. Summed up: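 Seeding of HEK293 cells together with cytotoxicity dye preceded a 5 h incubation at 37 C/5% CO2. Test compounds in DMSO were then added and fluorescence monitored across 40 h.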
Assay [18] concerns the target Nuclear receptor subfamily 1 group I member 3 (Homo sapiens) (UniProt Q14994). Briefly: qHTS assay to identify small molecule agonists of the constitutive androstane receptor (CAR) signaling pathway (AID 1224839). Further: nearly all actives have a fitted effect of over 15% in size. Further: potency means the concentration at half of the fitted maximal effect. In short, it runs like this: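 HepG2-CYP2B6-hCAR cells, 2500/well, 4 h pre-incubation; compounds 15 conc.; PK11195 0.75 uM final; 24 h, 37 C/5% CO2; ONE-Glo luciferase read.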

Several values for one entry are separate records, joined by “and”; a condition that tells them apart may be missing. Identical values can stand only once. Inconclusive results are not listed. Some compounds were tested as several samples or in several runs, with calls that do not always agree. Activity calls are given as the source filed them. Unless noted, the call rests on the fitted dose curve; in most records, active means well fitted curve in the direction sought with a large enough effect in the repeat runs; inconclusive means weak or mixed curves; inactive means no such curve, though single readings can be large; an effect the other way counts as inactive or inconclusive.
On the % scale 0 is the no-effect control and ±100 the full control effect.

Nuclear receptor subfamily 1 group I member 3 (Homo sapiens), sequence (Q14994 whole entry, looked up): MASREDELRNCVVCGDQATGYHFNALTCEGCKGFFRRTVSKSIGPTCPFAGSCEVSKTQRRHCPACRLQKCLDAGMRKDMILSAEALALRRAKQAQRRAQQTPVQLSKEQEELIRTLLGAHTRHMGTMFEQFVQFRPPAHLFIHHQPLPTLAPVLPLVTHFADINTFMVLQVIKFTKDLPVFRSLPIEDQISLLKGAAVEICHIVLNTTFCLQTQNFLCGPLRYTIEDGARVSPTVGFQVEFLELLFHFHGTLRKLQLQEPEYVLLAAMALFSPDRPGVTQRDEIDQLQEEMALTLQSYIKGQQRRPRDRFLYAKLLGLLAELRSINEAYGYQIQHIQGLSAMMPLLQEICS
Luciferin 4-monooxygenase (Photinus pyralis), sequence (P08659 whole entry, looked up): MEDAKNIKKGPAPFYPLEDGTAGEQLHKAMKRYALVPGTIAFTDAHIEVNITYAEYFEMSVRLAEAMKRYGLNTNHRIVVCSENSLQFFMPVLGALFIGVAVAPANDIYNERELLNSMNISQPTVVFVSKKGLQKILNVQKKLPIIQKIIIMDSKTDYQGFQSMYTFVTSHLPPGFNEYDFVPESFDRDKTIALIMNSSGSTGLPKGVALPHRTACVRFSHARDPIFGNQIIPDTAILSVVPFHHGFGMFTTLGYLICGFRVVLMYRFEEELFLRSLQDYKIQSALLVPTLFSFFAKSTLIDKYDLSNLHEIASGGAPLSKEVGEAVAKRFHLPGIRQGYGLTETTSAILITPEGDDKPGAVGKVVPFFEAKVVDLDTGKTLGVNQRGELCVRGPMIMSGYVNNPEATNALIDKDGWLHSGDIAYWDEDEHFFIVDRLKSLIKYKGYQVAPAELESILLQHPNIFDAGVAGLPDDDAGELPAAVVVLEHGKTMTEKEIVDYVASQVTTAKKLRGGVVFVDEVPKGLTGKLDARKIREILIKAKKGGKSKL
Thyrotropin receptor (Homo sapiens), sequence (P16473 whole entry, looked up): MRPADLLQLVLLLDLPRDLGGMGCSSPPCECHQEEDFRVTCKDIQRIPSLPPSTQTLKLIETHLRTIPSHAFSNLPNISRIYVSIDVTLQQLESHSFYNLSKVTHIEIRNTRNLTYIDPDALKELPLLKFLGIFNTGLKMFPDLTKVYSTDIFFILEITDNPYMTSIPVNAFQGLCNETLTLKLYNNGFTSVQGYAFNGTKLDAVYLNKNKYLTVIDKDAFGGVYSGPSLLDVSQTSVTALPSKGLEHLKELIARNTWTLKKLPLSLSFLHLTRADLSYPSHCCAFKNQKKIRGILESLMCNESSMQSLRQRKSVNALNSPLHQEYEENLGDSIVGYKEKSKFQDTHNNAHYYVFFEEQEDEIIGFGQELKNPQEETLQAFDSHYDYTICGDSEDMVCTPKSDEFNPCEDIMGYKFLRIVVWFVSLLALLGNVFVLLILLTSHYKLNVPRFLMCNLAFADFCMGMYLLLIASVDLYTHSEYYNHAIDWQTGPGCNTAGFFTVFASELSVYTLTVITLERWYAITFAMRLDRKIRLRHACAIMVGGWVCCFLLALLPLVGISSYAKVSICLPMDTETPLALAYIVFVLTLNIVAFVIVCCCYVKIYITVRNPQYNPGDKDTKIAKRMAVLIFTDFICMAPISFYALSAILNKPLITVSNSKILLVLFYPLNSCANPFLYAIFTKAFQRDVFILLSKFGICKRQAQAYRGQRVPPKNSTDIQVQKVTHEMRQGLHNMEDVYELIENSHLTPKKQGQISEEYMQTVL

Take `CCOC(=O)/C=C\C(=O)OCC`: the Potency entry in assay [1], in assay [2], in [3], in assay [4], in assay [5] and in assay [6] was “inactive” in each case. For the same molecule, the Potency entry in [7], in assay [8], in assay [9], in [10], in assay [12] and in assay [13] was “inactive” throughout. The Potency entry in [15], in assay [16] and in assay [17] was “inactive” each time. The call in [11] was inactive. Also, in assay [14] (at 92.4 µM (top of the series)), the activity change, positive = activation was 1.73% (inactive) and 0.529% (active).
Turning to `CCc1ccc(O)cc1`, the Potency entry in [1], in assay [2], in assay [3], in assay [4], in [18] and in assay [5] was “inactive” in each case. Moreover, the Potency result in assay [6], in assay [7], in assay [8], in [9], in assay [10] and in [13] was “inactive” each time. Besides, the Potency result in assay [15] and in assay [17] was “inactive” each time. The result in assay [11] was inactive. The activity change, positive = activation in assay [14] (at 92.4 µM (top of the series)) is 0.519% (inactive) and 6.7% (inactive).
With `CN(C)c1cccc(O)c1`, the Potency entry in assay [1], in assay [3], in assay [4], in assay [5], in [8] and in assay [9] was “inactive” in each case. Further, the Potency entry in assay [10], in [15], in assay [16] and in [17] was “inactive” each time. Besides, the Potency was 31.7 µM (active) in [2] and 62.1 µM (active) in assay [18]. For the same molecule, the call in assay [11] was inactive.
Consider `O=C(Cl)c1c(Cl)c(Cl)c(C(=O)Cl)c(Cl)c1Cl`, for which the Potency entry in assay [1], in assay [2], in assay [3], in assay [4], in assay [18] and in assay [5] was “inactive” in each case. For the same molecule, the Potency entry in assay [6], in assay [7], in assay [9], in assay [10], in assay [12] and in assay [13] was “inactive” throughout. For the same molecule, the Potency entry in assay [15], in [16] and in [17] was “inactive” throughout. The molecule was classed as inactive in assay [11]. The activity change, positive = activation in [14] (at 92.4 µM (top of the series)) is 2.78% (inactive) and 1.3% (inactive).
For `OC1CCCC1`, the Potency result in assay [1], in assay [2], in assay [3], in assay [4], in assay [18] and in [5] was “inactive” in each case. Further, the Potency result in assay [6], in assay [7], in assay [8], in [9], in [10] and in [12] was “inactive” throughout. The Potency entry in assay [13], in assay [15], in assay [16] and in [17] was “inactive” in each case. Moreover, the outcome in assay [11] was inactive. Besides, the activity change, positive = activation in assay [14] (at 92.4 µM (top of the series)) is 4.85% (inactive) and 0.946% (inactive).
For the molecule `CC1(C)O[C@@H]2C[C@H]3[C@@H]4C[C@H](F)C5=CC(=O)CC[C@]5(C)[C@H]4[C@@H](O)C[C@]3(C)[C@]2(C(=O)CO)O1`, the Potency result in assay [1], in assay [2], in assay [3], in assay [4], in [5] and in assay [6] was “inactive” each time. Further, the Potency entry in [7], in assay [8], in assay [9], in assay [10], in [12] and in assay [13] was “inactive” in each case. The Potency result in assay [15] and in assay [17] was “inactive” in each case. The outcome in [11] was inactive. Further, the activity change, positive = activation was -3.03% (inactive) in assay [14] (at 42.5 µM (top of the series)) and -6.71% (inactive) in assay [14] (at 92.4 µM (top of the series)).
Take `O=C(c1ccc(O)cc1)c1ccc(O)cc1O`: the Potency result in assay [1], in [3], in assay [4], in assay [5], in assay [8] and in assay [10] was “inactive” each time. The Potency entry in assay [15], in assay [16] and in assay [17] was “inactive” throughout. The Potency was 71.8 µM (active) and 39.9 µM (active) in [2]; 27.6 µM (active) and 54.5 µM (active) in assay [18]. Besides, the molecule was called inactive in assay [11].
